From paper PMC5540273 (PLoS ONE, 2017)

system: MST4; details: concentration: 1 μM, replicates: in singlicate; n = 1
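Further: KINOMEscan kinase panel screen.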

SMILES	%Inh [%]
Cl.Nc1ncnc2occ(-c3ccc(NC(=O)Nc4cc(C(F)(F)F)ccc4F)cc3)c12 [SB-707548]	8
Fc1ccc(-c2ncn(CCCN3CCOCC3)c2-c2cccnc2)cc1 [SB-211743]	0
CCCCCc1nc2c(N)ncnc2n1CCCCC [SKF-97255]	0
c1ccc(-c2cc(-c3c[nH]nc3-c3ccccn3)ccn2)cc1 [GW576604]	0
COc1ccc(Nc2nccc(N3CCC(NC(=O)Nc4cccc(C(C)=O)c4)C3)n2)cc1 (stereo not drawn) [GSK1379731]	0
CCc1nc(-c2cccc(C)c2)c(-c2ccnc(NCc3ccccc3)c2)s1	0
COC(=O)Nc1nc2cc(Oc3ccc(NC(=O)Nc4cc(F)ccc4F)cc3)ccc2[nH]1.Cl [GW701424]	0
CN1c2ccc(CNc3ccc(F)cc3)cc2-c2c(cnn2C)S1(=O)=O	0
O=C(NCCCN1CCOCC1)c1cccc(Nc2nccc(Nc3ccc(Oc4ccccc4)cc3)n2)c1 [GW663929]	0
N#Cc1c(N2CCOCC2)sc(-c2ccn[nH]2)c1-c1ccc(Cl)cc1	0
O=C1Cc2cc(Nc3nc(NCc4cccc(S(=O)(=O)C(F)(F)F)c4)ncc3C(F)(F)F)ccc2N1	1
[2H]C([2H])(c1cccc(C(F)(F)F)c1C)n1ccn2c(=O)nc(N3CCOCC3)cc12 [GSK2336394]	0
COc1cc2c(cc1OCCN1CCN(C)CC1)ncc1c3ccc(C#N)cc3[nH]c21	0
O=c1cc(N2CCOCC2)nc2n(Cc3cccc(C(F)(F)F)c3)ccn12 [GSK2297543]	0
Nc1nccc(-c2c(-c3ccc(F)cc3)ncn2C2CCN(CC(F)(F)F)CC2)n1 [SB-236560]	0
CN(C(=O)c1ccc(-c2cc(-c3c[nH]nc3-c3ccccn3)ccn2)cc1)C1CCOCC1 [GW810083]	0
NCC(NC(=O)c1cc(-c2cn[nH]c2)c(-c2ccnc3[nH]ccc23)s1)c1ccccc1.O=C(O)C(F)(F)F.O=C(O)C(F)(F)F (stereo not drawn) [GSK1325775]	45

SMILES	%Inh [%]
COCCNC(=O)c1ccc(-c2cc(C(=O)NC3CC3)cc(F)c2C)cc1 [GW868318]	38
Fc1ccc(-c2nn3c(OCC(F)(F)F)cccc3c2-c2ccncc2)cc1 [GW514784]	0
C[C@@H](Oc1cc(-n2cnc3ccc(NC(=O)NC(C)(C)C)cc32)sc1C(N)=O)c1ccccc1Cl [GSK346294]	0
Cl.Oc1cccc(Nc2ccnc3cc(-c4ccncc4)ccc23)c1 [GW494601]	0
Cc1cn2c(=O)cc(N3CCOCC3)nc2n1Cc1cccc(Cl)c1Cl [GSK2334006]	0
Cc1cccc(-c2nc(-c3ccc(S(C)(=O)=O)cc3)sc2-c2ccncc2)c1	0
Cc1cccc(-c2nc(Nc3ccc4ncsc4c3)c3ccccc3n2)n1 [GW867588]	16
NS(=O)(=O)c1cccc(-c2ccc3ncc(N4CCOCC4)nc3c2)c1 [GSK1535721]	0
O=c1cc(N2CCOCC2)nc2n(Cc3cccc4ccccc34)ccn12 [GSK2333389]	0
CN1c2ccc(NCc3ccc(F)cc3)cc2-c2c(cnn2C)S1(=O)=O	0
O=c1cc(N2CCOCC2)nc2n(Cc3cccc(Cl)c3Cl)c(C3CC3)nn12 [GSK2358994]	0
CSc1ccc(-c2cc3ncnc(SCC(=O)O)c3s2)cc1	7
Cc1nnc(-c2ccc(C)c(-c3ccc(C(=O)Nc4ccc(NS(C)(=O)=O)cc4)cc3)c2)o1 [GW702865]	0
Cc1nnc(-c2ccc3occ(-c4ccc(C(C)O)cc4)c3c2)o1 (stereo not drawn)	0
O=C(Nc1cccc(-c2nn3ncccc3c2-c2ccnc(Nc3cccc(C(F)(F)F)c3)n2)c1)c1c(F)cccc1F [GSK299495]	0
Cc1ccc(C(=O)NCC(N)=O)cc1-n1c(C)cc(OCc2ccc(F)cc2F)c(Br)c1=O	0

system: MTOR; details: concentration: 1 μM, replicates: in singlicate; n = 1

SMILES	%Inh [%]
Cl.Nc1ncnc2occ(-c3ccc(NC(=O)Nc4cc(C(F)(F)F)ccc4F)cc3)c12 [SB-707548]	16
Fc1ccc(-c2ncn(CCCN3CCOCC3)c2-c2cccnc2)cc1 [SB-211743]	0
CCCCCc1nc2c(N)ncnc2n1CCCCC [SKF-97255]	0
c1ccc(-c2cc(-c3c[nH]nc3-c3ccccn3)ccn2)cc1 [GW576604]	10
COc1ccc(Nc2nccc(N3CCC(NC(=O)Nc4cccc(C(C)=O)c4)C3)n2)cc1 (stereo not drawn) [GSK1379731]	16
CCc1nc(-c2cccc(C)c2)c(-c2ccnc(NCc3ccccc3)c2)s1	12
COC(=O)Nc1nc2cc(Oc3ccc(NC(=O)Nc4cc(F)ccc4F)cc3)ccc2[nH]1.Cl [GW701424]	15
CN1c2ccc(CNc3ccc(F)cc3)cc2-c2c(cnn2C)S1(=O)=O	24
O=C(NCCCN1CCOCC1)c1cccc(Nc2nccc(Nc3ccc(Oc4ccccc4)cc3)n2)c1 [GW663929]	12
N#Cc1c(N2CCOCC2)sc(-c2ccn[nH]2)c1-c1ccc(Cl)cc1	0
O=C1Cc2cc(Nc3nc(NCc4cccc(S(=O)(=O)C(F)(F)F)c4)ncc3C(F)(F)F)ccc2N1	29
[2H]C([2H])(c1cccc(C(F)(F)F)c1C)n1ccn2c(=O)nc(N3CCOCC3)cc12 [GSK2336394]	18
COc1cc2c(cc1OCCN1CCN(C)CC1)ncc1c3ccc(C#N)cc3[nH]c21	38
O=c1cc(N2CCOCC2)nc2n(Cc3cccc(C(F)(F)F)c3)ccn12 [GSK2297543]	4
Nc1nccc(-c2c(-c3ccc(F)cc3)ncn2C2CCN(CC(F)(F)F)CC2)n1 [SB-236560]	0
CN(C(=O)c1ccc(-c2cc(-c3c[nH]nc3-c3ccccn3)ccn2)cc1)C1CCOCC1 [GW810083]	10
NCC(NC(=O)c1cc(-c2cn[nH]c2)c(-c2ccnc3[nH]ccc23)s1)c1ccccc1.O=C(O)C(F)(F)F.O=C(O)C(F)(F)F (stereo not drawn) [GSK1325775]	5

SMILES	%Inh [%]
COCCNC(=O)c1ccc(-c2cc(C(=O)NC3CC3)cc(F)c2C)cc1 [GW868318]	0
Fc1ccc(-c2nn3c(OCC(F)(F)F)cccc3c2-c2ccncc2)cc1 [GW514784]	35
C[C@@H](Oc1cc(-n2cnc3ccc(NC(=O)NC(C)(C)C)cc32)sc1C(N)=O)c1ccccc1Cl [GSK346294]	31
Cl.Oc1cccc(Nc2ccnc3cc(-c4ccncc4)ccc23)c1 [GW494601]	4
Cc1cn2c(=O)cc(N3CCOCC3)nc2n1Cc1cccc(Cl)c1Cl [GSK2334006]	37
Cc1cccc(-c2nc(-c3ccc(S(C)(=O)=O)cc3)sc2-c2ccncc2)c1	0
Cc1cccc(-c2nc(Nc3ccc4ncsc4c3)c3ccccc3n2)n1 [GW867588]	0
NS(=O)(=O)c1cccc(-c2ccc3ncc(N4CCOCC4)nc3c2)c1 [GSK1535721]	9
O=c1cc(N2CCOCC2)nc2n(Cc3cccc4ccccc34)ccn12 [GSK2333389]	0
CN1c2ccc(NCc3ccc(F)cc3)cc2-c2c(cnn2C)S1(=O)=O	20
O=c1cc(N2CCOCC2)nc2n(Cc3cccc(Cl)c3Cl)c(C3CC3)nn12 [GSK2358994]	0
CSc1ccc(-c2cc3ncnc(SCC(=O)O)c3s2)cc1	36
Cc1nnc(-c2ccc(C)c(-c3ccc(C(=O)Nc4ccc(NS(C)(=O)=O)cc4)cc3)c2)o1 [GW702865]	28
Cc1nnc(-c2ccc3occ(-c4ccc(C(C)O)cc4)c3c2)o1 (stereo not drawn)	0
O=C(Nc1cccc(-c2nn3ncccc3c2-c2ccnc(Nc3cccc(C(F)(F)F)c3)n2)c1)c1c(F)cccc1F [GSK299495]	17
Cc1ccc(C(=O)NCC(N)=O)cc1-n1c(C)cc(OCc2ccc(F)cc2F)c(Br)c1=O	0
